Source: PubChem BioAssay (Tox21)
Records with an inconclusive call do not appear. Calls of active or inactive are those of the source. The call rests on the fitted dose curve; in most records, active means well fitted activation curve with a large enough effect in the repeat runs; inconclusive means weak or mixed curves, or effect the other way; inactive means no such curve, though single readings can be large or run the other way.

assay: qHTS assay to identify small molecule agonists of the estrogen related receptor signaling pathway with the pleiotropic PPARgamma coactivator (PGC) from Tox21 10K library (AID 1224842); settings: PGC/ERR reporter cell line, luciferase ONE-Glo, 18 h; series mostly up to 92.4 µM; activation: at the top concentration; further: nearly all actives have a fitted effect of over 15% in size
Excerpt: National Center for Advancing Translational Sciences [NCATS] NIH Chemical Genomics Center [NCGC] U.S. Environmental Protection Agency [EPA] National Institutes of Environmental Health Sciences [NIEHS] National Toxicology Program [NTP] Assay overview: Estrogen related receptors (ERRs), the first orphan nuclear receptors discovered, play an important role in the control of cellular energy metabolism. ERRs are required for high-energy production in response to the environmental challenges. The pleiotropic PPARgamma coactivator (PGC) is a major partner of ERR and a key regulator in energy homeostasis. Together they have been implicated in the etiology of metabolic disorders such as Type 2 diabetes and metabolic syndrome. ERR-alpha was also identified as an adverse marker for breast cancer progression; ERR-alpha-positive tumors have a poor prognosis. To screen and to identify environmental compounds that perturb the PGC/ERR signaling pathways could provide valuable information for potential therapeutic or preventive measures in the treatment of metabolic disease. For identifying PGC/ERR agonists, PGC/ERR cell line (provided by NTP) has been used to screen Tox21 10K library.
Assay Protocol Summary: The PGC/ERR cells were dispensed at 2,000 cells/5 ul/well in 1536-well white plates using a Multidrop dispenser. After the assay plates were incubated at a 37 C/5% CO2 incubator for 6 hours, 23 nL of compounds dissolved in DMSO, positive and negative controls or DMSO only was transferred to the assay plate by a pin tool. The plates were incubated at 37 C for 18 hours. 4 ul/well of One-Glo reagent was added into the assay plates using a Flying Reagent Dispenser. After 30-minute incubation at room temperature, the luminescence intensity in the plates was measured using a ViewLux plate reader.
On the % scale 0 is the no-effect control and ±100 the full control effect; potency means the concentration at half of the fitted maximal effect.

Row | SMILES | activation | Potency
1 | COc1ccc([C@@H]2Sc3ccccc3NC(=O)[C@@H]2O)cc1 | -8.05% [at 42.5 µM] (inactive) | 
2 | c1ccc(COCc2ccccc2)cc1 | -0.134% (inactive) | 
3 | CC1(C)C(=O)N(Br)C(=O)N1Cl | -4.74% (inactive) | 
4 | C[C@]12CCC(=O)C=C1C=C[C@@H]1[C@@H]2CC[C@@]2(C)[C@H]1CC[C@@]21CCC(=O)O1 | 3.46% [at 42.5 µM] (inactive) | 
5 | CCCCC(CC)CNCC(CC)CCCC (stereo not given) | 1.29% (inactive) | 
6 | Cc1occc1C(=O)Nc1ccc(C(=O)N2CCC(F)(F)/C(=C\C(=O)N3CCC(N4CCCCC4)CC3)c3ccccc32)cc1 | -12.4% [at 42.5 µM] (inactive) | 
7 | COc1cc2c(N3CCN(C(=O)Nc4ccc(OC(C)C)cc4)CC3)ncnc2cc1OCCCN1CCCCC1 |  | 33.5 µM (active)
8 | O=C(NCCCN1CCOCC1)c1ccc(Cl)cc1 | 6.49% [at 42.5 µM] (inactive) | 
9 | CC(C)(C)CC(C)(C)c1ccc(OCCO)cc1 | -24.7% (inactive) | 
10 | CCN(Cc1cccc(S(=O)(=O)O)c1)c1ccc(C(=C2C=CC(=[N+](CC)Cc3cccc(S(=O)(=O)[O-])c3)C=C2)c2ccccc2)cc1 | -0.866% [at 42.5 µM] (inactive) | 
11 | CCCCC(=O)O[C@]1(C(=O)CO)CC[C@H]2[C@@H]3CCC4=CC(=O)CC[C@]4(C)[C@H]3[C@@H](O)C[C@@]21C | 3.65% [at 42.5 µM] (inactive) | 
12 | Nc1ccc(S(=O)(=O)O)cc1 | 2.04% (inactive) | 
13 | CCCCC1C(=O)N(c2ccccc2)N(c2ccc(O)cc2)C1=O (stereo not given) | -34.9% [at 42.5 µM] (inactive) | 
14 | Cc1nccn1-c1ccc(Sc2cccc(C3(C(N)=O)CCOCC3)c2)cc1 | -5.79% (inactive) | 
15 | CCOC(=O)CC(=O)C(=O)OCC | -25.5% (inactive) | 
16 | CC1=CC(=O)CC(C)(C)C1(O)/C=C/C(C)=C\C(=O)O (stereo not given) | 0.891% (inactive) | 
17 | CC(=O)[C@H]1CC[C@H]2[C@@H]3C[C@H](C)C4=CC(=O)CC[C@]4(C)[C@H]3[C@@H](O)C[C@]12C | -4.65% [at 42.5 µM] (inactive) | 
18 | CC1CC(O)CC(C)(C)C1 (stereo not given) | -2.92% (inactive) | 
19 | CC(C)c1nnc2ccc(-c3ocnc3-c3cc(F)ccc3F)cn12 | -15.7% (inactive) | 
20 | O=c1[nH]c2ccc(S(=O)CCN3CCC(Cc4ccc(F)cc4)CC3)cc2o1 (stereo not given) | -3.07% (inactive) | 

Row | SMILES | activation | Potency
21 | Cc1ccc(Nc2nccc(N(C)c3ccc4c(C)n(C)nc4c3)n2)cc1S(N)(=O)=O | -19.7% [at 42.5 µM] (inactive) | 
22 | OC/C(Br)=C(\Br)CO | 1.85% (inactive) | 
23 | CC[C@H](NC(=O)c1cc(F)ccc1NS(=O)(=O)c1cccc2cccnc12)c1ccccc1 | -17.4% (inactive) | 
24 | CC1(C)O[C@@H]2C[C@H]3[C@@H]4CCC5=CC(=O)C=C[C@]5(C)[C@H]4[C@@H](O)C[C@]3(C)[C@]2(C(=O)CO)O1 | 2.01% [at 42.5 µM] (inactive) | 
25 | CCCCCCCCCCCC(=O)[O][Sn]([CH2]CCC)([CH2]CCC)[O]C(=O)CCCCCCCCCCC | -18.4% [at 42.5 µM] (inactive) | 
26 | O=C1NCCN1 | -0.26% (inactive) | 
27 | CC(=O)Oc1ccc2c(c1)CC[C@@H]1[C@@H]2CC[C@]2(C)[C@@H](O)CC[C@@H]12 | 3.53% [at 42.5 µM] (inactive) | 
28 | CC(C)CCCCCOC(=O)CCCCC(=O)OCCCCCC(C)C | -6% (inactive) | 
29 | c1cc[c]([Bi]([c]2ccccc2)[c]2ccccc2)cc1 | -14.5% (inactive) | 
30 | NC(=O)N(O)[C@@H]1C=C[C@H](Oc2cccc(Oc3ccc(F)cc3)c2)C1 |  | 27.3 µM (active)
31 | CC(C)(C)C(=O)O | 0.963% (inactive) | 
32 | CCCCCCCCSCCO | 0.16% (inactive) | 
33 | COCCOC(=O)C1=C(C)NC(C)=C(C(=O)OC/C=C/c2ccccc2)C1c1cccc([N+](=O)[O-])c1 (stereo not given) | -24.4% [at 42.5 µM] (inactive) | 
34 | CCC(Cc1ccccc1)(C(=O)c1ccc(N2CCOCC2)cc1)N(C)C (stereo not given) | -9.88% (inactive) | 
35 | CC(C)CCCC(=O)O | -0.0844% (inactive) | 
36 | COc1ccc(CCC(=O)c2c(O)cc(O[C@@H]3O[C@H](CO)[C@@H](O)[C@H](O)[C@H]3O[C@@H]3O[C@@H](C)[C@H](O)[C@@H](O)[C@H]3O)cc2O)cc1O | -1.84% (inactive) | 
37 | CC(=O)OCC(=O)[C@H]1CC[C@H]2[C@@H]3CCC4=CC(=O)CC[C@]4(C)[C@H]3CC[C@]12C | -0.432% [at 42.5 µM] (inactive) | 
38 | CN(C)CCOC1=Cc2ccccc2Sc2ccc(Cl)cc21 | -0.332% [at 42.5 µM] (inactive) | 
39 | Oc1ccc(Nc2ccccc2)cc1 | 6.67% (inactive) | 
40 | COC(OC)(C(=O)c1ccccc1)c1ccccc1 | -4.52% (inactive) | 
